Experiment [1] in a line: qHTS assay for environmental chemicals that activate the Aryl hydrocarbon Receptor (AhR) signaling pathway (AID 651777). Further: nearly all actives have a fitted effect of over 15% in size. Further: potency means the concentration at half of the fitted maximal effect. On activation: % of control where 0% means no effect. The conditions noted are these: 1A2-DRE human hepatoma cells, luciferase, 24 h; activation: stronger effect = higher value. The gist of the method: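 Stable CYP1A2 promoter/DRE-luciferase human hepatoma line treated 24 hr; One-Glo luminescence, 30 min RT.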
A general note: In qHTS, concentration-response curves come from the screen itself.

The target of experiment [2] is Peroxisome proliferator-activated receptor alpha (Homo sapiens) (UniProt Q07869). Briefly: qHTS assay for small molecule agonists of the peroxisome proliferator-activated receptor alpha (PPARalpha) signaling pathway (AID 651778). Further: % of control where 0% means no effect. The conditions noted are these: PathHunter PPARalpha complementation, chemiluminescence, 6 h; stronger effect = higher value. The gist of the method:
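Chemiluminescence from complemented enzyme reported PPARalpha activation in cells after 6 hr of compound treatment at 37 C. The detection reagent was incubated for 60 min at room temperature, and compounds were scored as agonists.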

The target of experiment [3] is Arylsulfatase A (Homo sapiens) (UniProt P15289). Briefly: qHTS screen for enhancers of Arylsulfatase A (ASA1): LOPAC Validation Assay (AID 720538). The conditions noted are these: outcome: dose series up to 57.5 µM. The gist of the method: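 MLD patient fibroblasts (SV40, ASA-I179S), 1536-well; adhere 6 hrs; cpd 48h, 37 degree C, 5% CO2; pNCS 0.5mM final in lysis buffer, 14h RT; stop 1N NaOH final; fluor. Ex525/Em598.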
Sequence of Arylsulfatase A (Homo sapiens) (P15289 whole entry, looked up): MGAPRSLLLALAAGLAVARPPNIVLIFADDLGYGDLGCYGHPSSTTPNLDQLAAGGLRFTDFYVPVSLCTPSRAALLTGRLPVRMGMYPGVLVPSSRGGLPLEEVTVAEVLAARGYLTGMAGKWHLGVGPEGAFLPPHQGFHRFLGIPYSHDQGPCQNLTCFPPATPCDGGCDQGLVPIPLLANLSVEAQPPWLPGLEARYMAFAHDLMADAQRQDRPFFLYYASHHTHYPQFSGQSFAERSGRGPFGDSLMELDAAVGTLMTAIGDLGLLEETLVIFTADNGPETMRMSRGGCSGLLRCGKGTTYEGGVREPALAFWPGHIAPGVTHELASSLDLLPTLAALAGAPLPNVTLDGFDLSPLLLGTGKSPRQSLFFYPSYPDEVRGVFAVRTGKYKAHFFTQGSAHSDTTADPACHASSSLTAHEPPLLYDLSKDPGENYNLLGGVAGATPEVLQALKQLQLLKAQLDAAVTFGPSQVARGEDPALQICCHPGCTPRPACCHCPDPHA

The nature of experiment [4]: qHTS for compounds that reverse cellular toxicity of Amyloid beta (A-beta) peptide in yeast: LOPAC Validation Assay (AID 720559).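 Further: plate controls were DMSO for no effect and equimolar ferric chloride plus clioquinol rescue for full effect.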 Summed up:
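Medium dispensed, compounds pinned, A-beta yeast suspension added; plates held at 30 C for 48 hr; absorbance measured at 600 nm to gauge growth; values scaled between DMSO and FeCl3/clioquinol (equimolar) controls.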

Experiment [5] can be described thus: qHTS for Activators of Parkin Expression: LOPAC Validation Assay (NLuc Reporter) (AID 720572; further: potency means the concentration at half of the fitted maximal effect). The gist of the method: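 Compound effects on Parkin promoter activity were measured as NanoLuc luminescence after 24 h at 37 C. The neuronal reporter line also carried FLuc, which was read first. LOPAC compounds were tested at 7 concentrations, with normalization to DMSO (0%) and positive control (100%).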

Experiment [6] is described as follows: qHTS for Activators of Parkin Expression: LOPAC Validation Assay (FLuc Reporter) (AID 720573; further: potency means the concentration at half of the fitted maximal effect). The gist of the method: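 Cells seeded, 24 h; compounds pinned, 7-pt dose response; 24 h at 37 C/5% CO2; volume reduced; FLuc reagent 10 min RT; luminescence read. Normalization: DMSO = 0, positive control = 100%.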
The nature of experiment [7]: qHTS assay for small molecule agonists of the antioxidant response element (ARE) signaling pathway measured by Nrf2-dependant transcriptional activity (AID 720636; active means well fitted curve in the direction sought with a large enough effect in the repeat runs; an effect the other way counts as inactive or inconclusive; further: potency means the concentration at half of the fitted maximal effect;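 on activation: HepG2 cells with an ARE-driven luciferase reporter; % of control where 0% means no effect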). Summed up: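 Reporter gene assay, HepG2 ARE-luc: 16 hr compound, 37 C, 5% CO2; read-out luciferase luminescence.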
Experiment [8] has as its target Tyrosine-protein kinase Yes (Homo sapiens) (UniProt P07947). In words: qHTS for small molecule inhibitors of Yes1 kinase: Primary Screen (AID 686947). Further: nearly all actives have a fitted effect of over 60% in size. Further: potency means the concentration at half of the fitted maximal effect. Summed up: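 In this qHTS format, inhibition is expressed relative to DMSO controls with enzyme (maximum) and without enzyme (minimum). The 60 min room-temperature reaction uses 0.1 mM ATP, with ADP detected by luminescence.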

Experiment [9] is described as follows: qHTS for small molecule inhibitors of Yes1 kinase: Counter Assay (AID 686950).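 Further: no kinase present so only ADP-Glo detection of a fixed ADP amount is tested; luminescence from ADP-Glo reporting ADP in a fixed ATP and ADP mixture; series mostly up to about 77 µM; 0% = DMSO wells with ATP plus ADP and -100% = ATP-only wells without ADP.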 Summed up: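 ADP-Glo luminescence read after a 60 min room-temperature incubation of compound with an ATP/ADP mix (0.08 mM/0.02 mM) and no kinase, following a 20 min compound preincubation. Signal scaled between ATP+ADP (max) and 0.1 mM ATP-only (min) wells; Tris pH 7.5, Mg2+, DTT.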

Experiment [10] concerns the target Nuclear receptor ROR-gamma (Homo sapiens) (UniProt P51449). Briefly: qHTS assay for small molecule antagonists of the retinoid-related orphan receptor gamma (ROR-gamma) signaling pathway (AID 651802). Further: nearly all actives have a fitted effect of over 60% in size. Further: potency means the concentration at half of the fitted maximal effect. The gist of the method:
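Luciferase read-out: ONE-Glo luminescence after 30 min at room temperature, following 16hr doxycycline induction at 37C, 5% CO2 of CHO cells with TET-inducible ROR and RORE-LUC reporter; decreased luminescence = reduced reporter activity.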

Where “and” joins values, the source holds several entries; their conditions need not be identical. Equal values may be shown once. Values without a mark were called inactive. Results filed as inconclusive are left out. Calls of active or inactive are those of the source. Unless noted, the call rests on the fitted dose curve; in most records, active means well fitted curve in the direction sought with a large enough effect; inconclusive means small, poorly fitted or top-dose-only effect, or another doubt; inactive means no such curve, though single readings can be large; an effect the other way counts as inactive or inconclusive.

Sequence of Nuclear receptor ROR-gamma (Homo sapiens) (P51449 whole entry, looked up): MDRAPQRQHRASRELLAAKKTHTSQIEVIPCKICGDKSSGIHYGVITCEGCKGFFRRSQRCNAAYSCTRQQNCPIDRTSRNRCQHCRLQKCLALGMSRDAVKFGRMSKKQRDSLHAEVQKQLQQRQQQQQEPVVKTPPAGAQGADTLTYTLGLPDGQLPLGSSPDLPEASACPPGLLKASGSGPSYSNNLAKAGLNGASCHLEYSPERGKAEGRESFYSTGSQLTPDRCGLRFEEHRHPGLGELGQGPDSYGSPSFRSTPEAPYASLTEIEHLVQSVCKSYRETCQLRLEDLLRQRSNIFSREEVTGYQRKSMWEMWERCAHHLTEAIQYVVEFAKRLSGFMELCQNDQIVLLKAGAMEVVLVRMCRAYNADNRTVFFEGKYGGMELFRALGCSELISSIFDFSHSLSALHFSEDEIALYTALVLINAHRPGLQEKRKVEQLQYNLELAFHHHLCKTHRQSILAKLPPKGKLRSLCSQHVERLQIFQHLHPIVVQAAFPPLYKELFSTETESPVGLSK
Sequence of Tyrosine-protein kinase Yes (Homo sapiens) (P07947 whole entry, looked up): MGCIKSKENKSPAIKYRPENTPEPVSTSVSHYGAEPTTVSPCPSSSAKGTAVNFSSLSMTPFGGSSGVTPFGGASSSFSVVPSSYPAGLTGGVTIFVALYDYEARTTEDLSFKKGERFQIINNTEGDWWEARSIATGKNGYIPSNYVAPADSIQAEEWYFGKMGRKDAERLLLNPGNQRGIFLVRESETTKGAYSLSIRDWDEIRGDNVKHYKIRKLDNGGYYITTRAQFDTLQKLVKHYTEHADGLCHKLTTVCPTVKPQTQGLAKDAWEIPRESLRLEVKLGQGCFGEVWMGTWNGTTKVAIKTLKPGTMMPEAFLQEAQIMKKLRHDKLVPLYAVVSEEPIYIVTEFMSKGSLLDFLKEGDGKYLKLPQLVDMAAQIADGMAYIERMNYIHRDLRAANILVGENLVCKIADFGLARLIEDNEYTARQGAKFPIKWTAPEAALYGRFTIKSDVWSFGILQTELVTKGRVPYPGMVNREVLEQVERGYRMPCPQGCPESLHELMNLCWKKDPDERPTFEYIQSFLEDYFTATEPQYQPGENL
Sequence of Peroxisome proliferator-activated receptor alpha (Homo sapiens) (Q07869 whole entry, looked up): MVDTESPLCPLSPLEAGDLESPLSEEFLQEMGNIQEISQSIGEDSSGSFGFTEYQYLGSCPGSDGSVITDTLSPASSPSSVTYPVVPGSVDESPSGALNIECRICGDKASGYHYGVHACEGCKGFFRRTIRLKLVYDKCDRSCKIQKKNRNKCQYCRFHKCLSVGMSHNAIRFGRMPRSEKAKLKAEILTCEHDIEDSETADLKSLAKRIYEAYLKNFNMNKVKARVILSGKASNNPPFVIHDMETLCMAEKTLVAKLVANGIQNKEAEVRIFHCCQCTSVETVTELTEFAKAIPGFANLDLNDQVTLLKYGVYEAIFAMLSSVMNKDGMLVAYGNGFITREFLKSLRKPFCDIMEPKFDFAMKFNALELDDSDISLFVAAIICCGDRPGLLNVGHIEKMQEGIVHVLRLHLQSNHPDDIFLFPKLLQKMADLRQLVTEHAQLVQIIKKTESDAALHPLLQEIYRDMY

On to `CC(=O)N[C@@H](CS)C(=O)O`, for which the activation in [1] was -0.0175%. Moreover, the max response in experiment [2] was -0.248%. For the same compound, the outcome in experiment [3] and in [4] was inactive. Further, the Potency entry in experiment [5], in [6] and in [7] was “inactive” throughout.

Consider `Clc1ccc(-c2nc3sccn3c2C=NOCc2ccc(Cl)c(Cl)c2)cc1`, for which the Potency entry in experiment [8] was “inactive”. For the same compound, in [9], the outcome was inactive.

Turning to `O=C1NC(=O)C(c2ccccc2)(c2ccccc2)N1`, in experiment [1], the activation was -0.809% and 0.125% and -0.632%. In experiment [2], the max response was -3.11% and -0.24% and -0.609%. Further, the Potency entry in [10], in experiment [5], in experiment [6] and in experiment [7] was “inactive” each time. The outcome in [3] and in experiment [4] was inactive.

Turning to `O=c1[nH]cnc2c1ncn2[C@H]1CC[C@@H](CO)O1`, the activation in [1] was -1.42% and 4.55%. Further, the max response in experiment [2] was -3.68% and -4.63%. Moreover, the Potency entry in experiment [10] and in [7] was “inactive” throughout.

Turning to `O=c1c(O)c(-c2ccc(O)cc2)oc2cc(O)cc(O)c12`, in experiment [2], the max response is -3% and -2.05%.

Take `CCn1cc(C(=O)O)c(=O)c2ccc(C)nc21`: the max response in experiment [2] was -3.78% and -0.0141%. Also, the Potency entry in experiment [10], in [5], in experiment [6] and in experiment [7] was “inactive” each time. For the same compound, the result in experiment [3] and in experiment [4] was inactive.

Regarding `O=c1cc(-c2ccc(O)cc2)oc2cc(O)cc(O)c12`, in experiment [2], the max response is -4.82% and -0.91%. Also, the outcome in [3] and in experiment [4] was inactive. Moreover, the Potency in [5] is 16.4 µM (active); in experiment [6], 3.26 µM (active).

In the case of `CCCNC(=O)NS(=O)(=O)c1ccc(Cl)cc1`, the activation in experiment [1] is 0.08% and -1.06%. For the same compound, in experiment [2], the max response was 5.97% and -0.845%. In addition, the Potency result in experiment [10], in experiment [5], in [6] and in experiment [7] was “inactive” each time. Besides, in experiment [4], the call was inactive.

`O=C(O)c1cc(O)c2c(c1)C(=O)c1cccc(O)c1C2=O`: the activation in [1] was 1.52%. In addition, in [2], the max response was -6.2%. In addition, the Potency in [10] was 37.6 µM (active). The Potency entry in experiment [7] is “inactive”.

With `CC(C)C(=O)Nc1ncc(-c2cc(C(F)F)nn2-c2c(Cl)cccc2Cl)s1`, the Potency in experiment [8] was 27.4 µM (active). Further, the outcome in experiment [9] was inactive.

Consider `CC(=O)O[C@]1(C(C)=O)CC[C@H]2[C@@H]3C=C(Cl)C4=CC(=O)[C@@H]5C[C@@H]5[C@]4(C)[C@H]3CC[C@@]21C`, for which the activation in experiment [1] is 1.28% and -0.271%. Moreover, the max response in experiment [2] was 0.54% and -4.74%. Also, the result in [3] and in [4] was inactive. For the same compound, the Potency entry in experiment [5], in experiment [6] and in experiment [7] was “inactive” throughout.

On to `O=c1c(-c2ccc(O)cc2)coc2cc(O)ccc12`, for which the max response in experiment [2] is 0.0671% and -0.373%. Moreover, the Potency result in experiment [10] was “inactive”. Besides, the result in experiment [3] was inactive.

For `O=c1cc(-c2ccccc2)oc2cc(O)cc(O)c12`, the figures for the Potency in experiment [1] and in [7] were 39.8 µM (active) and 13.7 µM (active), respectively. Further, the max response in experiment [2] is -1.65%.

Turning to `COc1ccc(C2CC(c3ccccc3)=NN2c2ccc(S(N)(=O)=O)cc2)cc1` (stereo not given), in experiment [8], the Potency result was “inactive”. In addition, the outcome in [9] was inactive.

Turning to `CC1=C(/C=C/C(C)=C/C=C/C(C)=C/C(=O)Nc2ccc(O)cc2)C(C)(C)CCC1`, the activation in [1] is 4.06%. Moreover, the max response in experiment [2] is 8.2%. Moreover, the Potency in experiment [10] was 26.6 µM (active). Moreover, the Potency entry in experiment [8], in experiment [5], in experiment [6] and in [7] was “inactive” in each case. Besides, the call in experiment [9], in experiment [3] and in experiment [4] was inactive.

For `CN(C)CCC(c1ccccc1)c1ccccn1` (stereo not given), the activation in experiment [1] is -0.0214%. Besides, the max response in experiment [2] was -0.672%. Moreover, the result in experiment [3] and in experiment [4] was inactive. Also, the Potency entry in experiment [5], in experiment [6] and in [7] was “inactive” in each case.

Regarding `CC(C)OC(=O)C(C)(C)Oc1ccc(C(=O)c2ccc(Cl)cc2)cc1`, the activation in experiment [1] was 2.52%. Moreover, in experiment [3], the outcome was “inactive; inhibitor; fitted 0.151 uM”.

As to `CC/C(=C(\c1ccccc1)c1ccc(OCCN(C)C)cc1)c1ccccc1`, the activation in experiment [1] was -5.69% and -2.28%. Moreover, in experiment [10], the Potency was 29.8 µM (active). The Potency entry in experiment [8], in experiment [5], in [6] and in experiment [7] was “inactive” each time. The call in experiment [9] and in experiment [4] was inactive. Further, in experiment [3], the outcome was “inactive; inhibitor; fitted 5.3582 uM”.

As to `O=C(O)Cc1cccc2ccccc12`, the activation in experiment [1] is 0.508% and -1.02%. For the same compound, the max response in [2] was -0.727% and -1.42%. Moreover, the Potency entry in experiment [10] and in experiment [7] was “inactive” each time.

As for `CCCCC1C(=O)N(c2ccccc2)N(c2ccccc2)C1=O`, in experiment [1], the activation is -1.23% and 0.389%. Also, the max response in experiment [2] is -2.74% and -1.79%. Besides, the Potency result in [10], in experiment [6] and in [7] was “inactive” throughout. In addition, the result in experiment [3] and in experiment [4] was inactive.

On to `CC(C)(C)c1cc(C(=O)O)c(NC(=O)Nc2ccc3[nH]ncc3c2)s1`, for which the Potency entry in [8] is “inactive”. Also, the compound was classed as inactive in experiment [9].

On to `Cn1cc(C=C2C(=O)Nc3cccnc32)c2ccccc21`, for which, in [8], the Potency is 0.519 µM (active). Besides, the compound was classed as inactive in experiment [9].

The values above are taken from PubChem BioAssay (NCATS).
